Data published in PubChem BioAssay (EPA / NIEHS).
Where “and” joins values, the source holds several entries; their conditions need not be identical. Identical values can stand only once. Results filed as inconclusive are left out. More than one record can exist for a structure, and the calls need not agree. Calls of active or inactive are those of the source. The calls were made as follows: active = hit-call score of the fitted dose curve at least 0.9, where 1 is the maximum; inconclusive = response in the unintended direction; inactive = score below 0.9.

Molecular target: bovine Estrogen Receptor (ER), ESR1 (gene 407238) (UniProt P49884)
Sequence (P49884 whole entry, looked up): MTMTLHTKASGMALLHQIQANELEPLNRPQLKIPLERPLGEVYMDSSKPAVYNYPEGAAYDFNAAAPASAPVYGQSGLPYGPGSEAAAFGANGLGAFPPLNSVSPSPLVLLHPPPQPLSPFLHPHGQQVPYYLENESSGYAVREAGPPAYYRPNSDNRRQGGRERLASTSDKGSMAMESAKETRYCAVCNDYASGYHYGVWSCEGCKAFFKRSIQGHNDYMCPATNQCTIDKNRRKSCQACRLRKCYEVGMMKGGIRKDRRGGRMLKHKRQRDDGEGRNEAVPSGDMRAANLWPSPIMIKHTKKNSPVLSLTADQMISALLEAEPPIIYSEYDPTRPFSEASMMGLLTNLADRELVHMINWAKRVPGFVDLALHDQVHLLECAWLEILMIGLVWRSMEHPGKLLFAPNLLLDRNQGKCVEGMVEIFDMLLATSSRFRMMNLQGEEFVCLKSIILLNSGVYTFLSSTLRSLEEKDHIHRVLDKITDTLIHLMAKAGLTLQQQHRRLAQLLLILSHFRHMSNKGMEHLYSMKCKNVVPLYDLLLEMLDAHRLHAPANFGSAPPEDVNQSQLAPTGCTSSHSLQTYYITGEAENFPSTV
Experiment: NVS_NR_bER: NovaScreen (NVS) Nuclear Receptor Binding Assay for bovine Estrogen Receptor (ER) (AID 2283345);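 also: actives lower the bound radioligand count which means they displace the ER ligand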
Procedure, shortened: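 Cell-free radioligand binding with bovine uterine membrane extracts, read 18 hours after dosing by scintillation counting. Loss of signal versus DMSO baseline indicates displacement. Primary screen run in duplicate at 25 uM, actives followed in concentration series.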

| SMILES | outcome | AC50 |
| --- | --- | --- |
| CC/C=C\CCCCCCCCCCOC(C)=O | inactive |  |
| CCC(C)(C)C1CCC(=O)CC1 |  | 4.52 µM (active) |
| CC1(C)CC(=O)CC(C)(C)N1 | inactive |  |
| CC(=O)CC(=O)N(C)C | inactive |  |
| C=CC(=O)OCC(CO)(COC(=O)C=C)COC(=O)C=C | inactive |  |
| Cc1cccc(O)c1 | inactive |  |

Molecular target: chimpanzee Androgen Receptor (AR), AR (gene 747460) (UniProt O97775)
Sequence (O97775 whole entry, looked up): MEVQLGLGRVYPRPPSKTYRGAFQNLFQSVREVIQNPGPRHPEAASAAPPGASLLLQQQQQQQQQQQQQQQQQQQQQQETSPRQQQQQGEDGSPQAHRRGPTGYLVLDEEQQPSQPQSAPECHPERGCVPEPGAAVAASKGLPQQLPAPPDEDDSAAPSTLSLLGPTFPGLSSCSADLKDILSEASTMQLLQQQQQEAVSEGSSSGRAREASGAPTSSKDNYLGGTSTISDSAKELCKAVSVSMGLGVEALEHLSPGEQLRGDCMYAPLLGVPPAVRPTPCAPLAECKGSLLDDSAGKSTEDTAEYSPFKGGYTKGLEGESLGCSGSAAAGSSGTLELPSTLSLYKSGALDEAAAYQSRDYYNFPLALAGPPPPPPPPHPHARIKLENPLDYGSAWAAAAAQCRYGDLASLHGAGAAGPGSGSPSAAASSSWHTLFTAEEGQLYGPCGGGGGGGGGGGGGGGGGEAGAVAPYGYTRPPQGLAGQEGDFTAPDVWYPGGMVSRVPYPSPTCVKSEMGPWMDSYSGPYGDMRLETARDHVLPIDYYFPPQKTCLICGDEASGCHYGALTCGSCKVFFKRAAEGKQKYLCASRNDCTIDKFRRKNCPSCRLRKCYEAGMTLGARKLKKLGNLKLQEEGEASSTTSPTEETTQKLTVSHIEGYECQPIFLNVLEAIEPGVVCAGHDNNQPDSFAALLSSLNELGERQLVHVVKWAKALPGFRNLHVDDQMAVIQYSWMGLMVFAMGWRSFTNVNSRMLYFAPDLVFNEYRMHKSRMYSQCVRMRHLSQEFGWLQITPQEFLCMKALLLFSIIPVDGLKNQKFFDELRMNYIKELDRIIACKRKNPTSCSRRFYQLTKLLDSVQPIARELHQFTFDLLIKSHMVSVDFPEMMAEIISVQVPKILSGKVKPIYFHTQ
Experiment: NVS_NR_cAR: NovaScreen (NVS) Nuclear Receptor Binding Assay for chimpanzee Androgen Receptor (AR) (AID 2283346);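 also: radioligand displacement from AR measured by scintillation counting in a cell-free assay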
Procedure, shortened: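 Cell-free radioligand displacement using receptor protein extracted from Sf9/Sf21 cells; bound radioligand measured by scintillation counting 72 hours after chemical dosing. Loss of signal versus DMSO baseline indicates binding; primary screen single-concentration in duplicate at 25 uM, actives followed in concentration series.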

| SMILES | AC50 | outcome |
| --- | --- | --- |
| O=C1OC2(c3ccc(O)cc3Oc3cc(O)ccc32)c2ccccc21 | 13.5 µM (active) | inactive |
| C=CCOCC(O)CO (configuration not stated) | 1.33 µM (active) |  |
| C#C[C@]1(O)CC[C@H]2[C@@H]3CCc4cc(O)ccc4[C@H]3CC[C@@]21C | 966 nM (active) and 80.5 nM (active) |  |
| N#CCCCC(C#N)CCC#N (configuration not stated) |  | inactive |
| CCCCCC(=O)O[C@]1(C(C)=O)CC[C@H]2[C@@H]3CCC4=CC(=O)CC[C@]4(C)[C@H]3CC[C@@]21C | 1.12 µM (active) |  |
| CC1(C)CC(=O)CC(C)(C)N1 |  | inactive |
| CC(=O)CC(=O)N(C)C |  | inactive |
| O=C(c1ccc(OCCN2CCCCC2)cc1)c1c(-c2ccc(O)cc2)sc2cc(O)ccc12 | 25 µM (active) | inactive |

Molecular target: Estrogen receptor (Homo sapiens) (UniProt P03372)
Sequence (P03372 whole entry, looked up): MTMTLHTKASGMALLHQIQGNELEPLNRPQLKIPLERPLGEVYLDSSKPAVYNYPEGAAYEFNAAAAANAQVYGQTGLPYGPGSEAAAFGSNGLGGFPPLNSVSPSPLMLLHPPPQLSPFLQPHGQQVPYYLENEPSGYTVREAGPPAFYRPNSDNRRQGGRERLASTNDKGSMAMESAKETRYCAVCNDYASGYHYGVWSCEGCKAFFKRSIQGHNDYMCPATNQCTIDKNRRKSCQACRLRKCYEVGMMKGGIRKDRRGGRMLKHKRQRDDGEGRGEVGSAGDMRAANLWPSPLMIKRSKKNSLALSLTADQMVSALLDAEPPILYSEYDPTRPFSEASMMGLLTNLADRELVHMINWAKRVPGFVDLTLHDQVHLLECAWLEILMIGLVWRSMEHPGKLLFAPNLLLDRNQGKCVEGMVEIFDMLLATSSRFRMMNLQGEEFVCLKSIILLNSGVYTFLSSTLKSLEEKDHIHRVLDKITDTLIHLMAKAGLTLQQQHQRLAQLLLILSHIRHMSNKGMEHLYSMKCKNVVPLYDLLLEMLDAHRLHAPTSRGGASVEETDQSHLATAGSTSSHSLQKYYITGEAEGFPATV
Experiment: NVS_NR_hER: NovaScreen (NVS) Nuclear Receptor Binding Assay for human Estrogen Receptor (ER) (AID 2283348)
Procedure, shortened: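 Cell-free radioligand binding with protein extracted from MCF7 cells; scintillation counting 18 hours after dosing. Loss of signal versus DMSO baseline read as displacement; primary single-concentration screen at 25 uM in duplicate, actives retested in concentration series.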

| SMILES | outcome | AC50 |
| --- | --- | --- |
| CN(C)CCC=C1c2ccccc2CCc2ccccc21 | inactive |  |
| O=S1(=O)CC(Cl)(Cl)C(Cl)(Cl)C1 |  | 18.5 µM (active) |
| CCCCCCCCOC(=O)c1ccc(O)cc1 |  | 2.7 µM (active) |
| CCCCCCOc1ccc(O)cc1 |  | 12 µM (active) |
| CC(C)(C)c1ccc(S)cc1 |  | 0.283 µM (active) |
| CCCCCCCCCOS(=O)(=O)O |  | 11.1 µM (active) |
| CC(=O)C1C(=O)C=C(C)OC1=O (configuration not stated) | inactive |  |
| O=C(Nc1cccc(Cl)c1)OCC#CCCl | inactive |  |
| CCCCCCCCCCCCOCCOS(=O)(=O)O |  | 22.8 µM (active) |
| O=C1OC2(c3ccc(O)cc3Oc3cc(O)ccc32)c2ccccc21 | inactive | 9.78 µM (active) |
| CC/C=C\CCOC(C)OCC (configuration not stated) | inactive |  |
| COc1ccccc1O | inactive |  |
| CCC(=O)OC(C)(C)C1CC=C(C)CC1 (configuration not stated) | inactive |  |
| CCC(C)(C)c1cc(O)c(C(C)(C)CC)cc1O | inactive |  |
| CC(O)CN (configuration not stated) | inactive |  |
| CCOCC(C)O (configuration not stated) | inactive |  |
| CCC(C)(C)C1CCC(=O)CC1 |  | 0.983 µM (active) |
| CC(=O)CC(=O)N(C)C | inactive |  |
| C=CC(=O)OCC(CO)(COC(=O)C=C)COC(=O)C=C | inactive |  |
| Cc1cccc(O)c1 | inactive |  |
